From PubChem BioAssay (NCATS)
Inconclusive results are not listed. Activity calls are given as the source filed them. Unless noted, the call rests on the fitted dose curve; in most records, active means well fitted curve in the direction sought with a large enough effect; inconclusive means small, poorly fitted or top-dose-only effect, or another doubt; inactive means no such curve, though single readings can be large; an effect the other way counts as inactive or inconclusive.

Experiments:
[1] = target: Voltage-gated inwardly rectifying potassium channel KCNH2 (Homo sapiens) (UniProt Q12809); assay: qHTS Assay for Small Molecule Inhibitors of the Human hERG Channel Activity (AID 588834); details: U2OS BacMam hERG, FluxOR thallium flux fluorescence; series mostly up to 46.1 µM;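 further: lower thallium flux fluorescence means stronger hERG block; nearly all actives have a fitted effect of over 50% in size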; further: potency means the concentration at half of the fitted maximal effect
How it was run: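 Concentration-response qHTS measuring drop in thallium-sensitive dye signal. U2OS cells carrying BacMam hERG; compound exposure ~10 min, then stimulation buffer and 2 min read at 1 sec intervals.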

[2] = target: Luciferin 4-monooxygenase (Photinus pyralis) (UniProt P08659); assay: Biochemical firefly luciferase enzyme assay for NPC (AID 624030); further: nearly all actives have a fitted effect of over 70% in size; further: potency means the concentration at half of the fitted maximal effect; details: purified P. pyralis luciferase, luminescence, 5 min; series mostly up to 58.6 µM
How it was run: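 Counter-screen for direct inhibition of the luciferase enzyme by approved-drug library compounds, run at 10 nM enzyme in 50 mM Tris acetate (final). Luminescence was read within 5 min of enzyme-buffer addition and normalized to PTC124 versus DMSO (0%).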

[3] = S16 Schwann cell viability assay (CellTiter-Glo assay) (AID 624031); details: S16 rat Schwann cells viability, 24 h; series mostly up to 57.5 µM;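 further: native untransfected S16 rat Schwann cells; cellular ATP luminescence as a viability measure; nearly all actives have a fitted effect of over 70% in size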
How it was run: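 Rat S16 Schwann cells without reporter constructs received compound or DMSO for 24 h at 37 °C under 5% CO2. Cellular ATP was then quantified by CellTiter-Glo luminescence, with vehicle wells defined as 0% activity and cell-free wells as reference.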

[4] = S16 Schwann cell PMP22 intronic element firefly luciferase assay (AID 624032); details: S16 rat Schwann cells, PMP22 element FLuc, 24 h; series mostly up to 57.5 µM; further: nearly all actives have a fitted effect of over 30% in size
How it was run: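 Rat S16 Schwann cells stably carrying a PMP22 intronic element-driven Fluc reporter were seeded overnight, then exposed to compounds for 24 h at 37 °C. Luminescence was normalized to PTC124 (positive control) and DMSO (0% activity).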

[5] = S16 Schwann cell PMP22 intronic element beta-lactamase assay (AID 624044; calls by dose curve; further: nearly all actives have a fitted effect of over 15% in size); details: S16 rat Schwann cells, PMP22 element beta-lactamase FRET, 24 h; series mostly up to 38.3 µM
How it was run: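 Rat S16 Schwann cells with beta-Lac driven by a PMP22 intronic element, compound-treated 24 h at 37 °C. LiveBLAzer FRET B/G read: 460 nm normalized to potassium clavulanate vs DMSO; 535 nm FRET as viability; concentration-effect curves classified.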

Measured: Potency

Chain of Voltage-gated inwardly rectifying potassium channel KCNH2 (Homo sapiens) (Q12809 whole entry, looked up): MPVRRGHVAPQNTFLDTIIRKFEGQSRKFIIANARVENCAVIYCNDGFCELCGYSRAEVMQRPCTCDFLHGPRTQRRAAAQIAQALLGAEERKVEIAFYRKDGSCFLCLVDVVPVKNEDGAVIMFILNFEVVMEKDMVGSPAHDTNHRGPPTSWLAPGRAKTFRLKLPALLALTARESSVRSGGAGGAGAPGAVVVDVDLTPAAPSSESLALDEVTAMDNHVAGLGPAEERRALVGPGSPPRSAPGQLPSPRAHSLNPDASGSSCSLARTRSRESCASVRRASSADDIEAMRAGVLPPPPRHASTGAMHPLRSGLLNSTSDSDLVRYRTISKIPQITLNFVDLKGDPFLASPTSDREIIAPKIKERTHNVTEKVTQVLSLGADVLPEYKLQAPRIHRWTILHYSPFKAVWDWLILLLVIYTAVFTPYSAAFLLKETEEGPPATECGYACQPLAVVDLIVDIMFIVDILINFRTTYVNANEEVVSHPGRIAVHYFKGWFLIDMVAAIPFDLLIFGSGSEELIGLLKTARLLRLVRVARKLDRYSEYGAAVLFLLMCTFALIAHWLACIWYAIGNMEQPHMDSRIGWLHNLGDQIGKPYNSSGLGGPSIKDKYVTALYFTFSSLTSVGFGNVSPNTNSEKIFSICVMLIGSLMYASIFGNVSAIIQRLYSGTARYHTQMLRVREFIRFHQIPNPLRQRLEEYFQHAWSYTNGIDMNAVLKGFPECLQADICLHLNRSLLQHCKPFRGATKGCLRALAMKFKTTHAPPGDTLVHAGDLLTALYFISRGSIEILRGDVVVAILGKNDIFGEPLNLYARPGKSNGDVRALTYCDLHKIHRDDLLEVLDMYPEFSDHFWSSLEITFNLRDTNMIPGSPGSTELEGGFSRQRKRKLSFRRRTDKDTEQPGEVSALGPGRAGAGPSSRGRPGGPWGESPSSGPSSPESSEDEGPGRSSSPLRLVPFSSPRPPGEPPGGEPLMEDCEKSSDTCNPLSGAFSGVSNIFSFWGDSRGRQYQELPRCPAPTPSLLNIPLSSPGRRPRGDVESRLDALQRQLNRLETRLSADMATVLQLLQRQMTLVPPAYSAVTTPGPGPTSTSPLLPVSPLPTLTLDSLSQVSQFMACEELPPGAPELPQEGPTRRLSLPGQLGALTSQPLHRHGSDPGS
Chain of Luciferin 4-monooxygenase (Photinus pyralis) (P08659 whole entry, looked up): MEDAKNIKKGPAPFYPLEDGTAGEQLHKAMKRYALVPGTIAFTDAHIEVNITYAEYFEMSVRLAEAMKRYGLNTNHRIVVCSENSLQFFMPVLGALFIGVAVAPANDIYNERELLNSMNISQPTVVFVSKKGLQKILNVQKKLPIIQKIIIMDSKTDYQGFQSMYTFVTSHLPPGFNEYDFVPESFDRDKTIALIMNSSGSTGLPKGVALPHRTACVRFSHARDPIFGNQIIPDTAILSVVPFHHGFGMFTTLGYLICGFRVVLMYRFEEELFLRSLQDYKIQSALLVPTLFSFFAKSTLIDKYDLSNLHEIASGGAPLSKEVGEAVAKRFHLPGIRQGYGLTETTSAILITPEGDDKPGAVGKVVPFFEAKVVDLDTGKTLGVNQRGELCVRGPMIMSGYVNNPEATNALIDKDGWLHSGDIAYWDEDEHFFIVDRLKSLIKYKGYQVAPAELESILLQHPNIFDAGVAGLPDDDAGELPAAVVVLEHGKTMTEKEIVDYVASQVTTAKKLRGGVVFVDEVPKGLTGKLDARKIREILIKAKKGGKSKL

CN1CCC(OC(c2ccccc2)c2ccccc2)CC1
active: [1] 4.47 µM
inactive: all other assays above

CCCCNc1ccc(C(=O)OCCOCCOCCOCCOCCOCCOCCOCCOCCOC)cc1
inactive: all assays above

NC1CCN(c2nc3c(cc2F)c(=O)c(C(=O)O)cn3-c2ccc(F)cc2F)C1 (stereo not drawn)
not listed: [5]
inactive: all other assays above

C[C@@H](O)[C@H]1C(=O)N2C(C(=O)O)=C(S[C@@H]3CN[C@H](CNS(N)(=O)=O)C3)[C@H](C)[C@H]12
inactive: all assays above

Nc1nc(-c2ccccc2)c(Br)c(=O)[nH]1
inactive: all assays above

O=C(O)P(=O)(O)O
inactive: all assays above

C/C=C/C=N/NC(=O)c1ccncc1
inactive: all assays above

COc1ccc(-c2cc(C(F)F)nn2-c2ccc(S(N)(=O)=O)cc2)cc1F
inactive: all assays above

CCC(CC)(CC(=O)Nc1cccc(/C=C/c2nc(C3CCC3)cs2)c1)C(=O)O
active: [2] 5.73 µM
inactive: all other assays above

CCN(CC)CCOC(=O)C1(c2ccccc2)CCCC1
not listed: [5]
inactive: all other assays above

C#C[C@]1(O)CC[C@H]2[C@@H]3CCc4cc(OC)ccc4[C@H]3CC[C@@]21C
inactive: all assays above
